Consider 40 molecules from PubChem BioAssay (NCATS).

Results filed as inconclusive are left out. Calls of active or inactive are those of the source. Calls follow the shape of the dose curve; as a rule, active = well fitted cell-killing curve with a large enough effect; inconclusive = small, poorly fitted or top-dose-only effect, or effect the other way; inactive = no such curve, though single readings can be large or run the other way.
Potency is read from the fitted curve at half-maximal effect.

The test in a line: Quantitative High-Throughput drug screen in 47 multiple myeloma cell lines against the NCATS MIPE library collection: VP6_DJ cell viability assay (AID 1919867). Also: nearly all actives have a fitted effect of over 40% in size. The following applies: ATP luminescence, 48 h; series mostly up to 45.8 µM. From the text:
PI: Beverly A. Mock Ph.D.
Laboratory of Cancer Biology and Genetics,
Center for Cancer Research, National Cancer Institute,
National Institute of Health, Bethesda, Maryland
Drug resistance and disease progression are common in multiple myeloma (MM) patients, underscoring the need for new therapeutic combinations. […] We hypothesized that effective combinations would reduce MYC expression and enhance p16 activity. […] These preclinical data identify potentially useful drug combinations for evaluation in drug-resistant MM and reveal potential mechanisms of combined drug sensitivity.
Described herein is the primary MIPE qHTS used to cherrypick compounds. Validated compounds were then further tested for potential synergistic activiy.
[1] Peat TJ, Gaikwad SM, Dubois W, Gyabaah-Kessie N, Zhang S, Gorjifard S, Phyo Z, Andres M, Hughitt VK, Simpson RM, Miller MA, Girvin AT, Taylor A, Williams D, D'Antonio N, Zhang Y, Rajagopalan A, Flietner E, Wilson K, Zhang X, Shinn P, Klumpp-Thomas C, McKnight C, Itkin Z, Chen L, Kazandijian D, Zhang J, Michalowski AM, Simmons JK, Keats J, Thomas CJ, Mock BA. Drug combinations identified by high-throughput screening promote cell cycle transition and upregulate Smad pathways in myeloma. Cancer Lett. 2023 Aug 1;568:216284. doi: 10.1016/j.canlet.2023.216284. Epub 2023 Jun 24. PMID: 37356470; PMCID: PMC10408729.
SEQUENCE No. (e.g., 1, 2, 3, etc.); […] (e.g., Cells, Incubation, Reagent, etc.); VALUE and DESCRIPTION.
1; Cells; 5 uL; white, solid bottom 1536-well Greiner assay plate.
2; Compounds; 23 nL; Kalypsis pin tool (Wako USA) equipped with a 1536-well pin head to transfer to the assay plates.
3; Incubation; 48 hours; 37C incubation.
4; Reagent;5uL; CellTiter Glo (Promega).
5; Detector; 425V; Luminescence; Viewlux PerkinElmer.
NOTES (numbers refer to Sequence numbers above)
1. The cell-based screening methods employed in this study were like those previously published. Briefly, the corresponding myeloma cell lines were screened in 1,536-well plates with 500 cells, 5-uL per well for inhibition of cell viability (assessed by measuring ATP levels with CellTiterGlo).
2. NCATS MIPE 4.0 library of approved and investigational drugs were added using the Kalypsis pin tool. Wells treated with DMSO only for 100% viability and media only for 0% viability were used as controls.
3. The assay plates were covered and incubated for 48 hours in a 37C, 5% CO2 incubator with controlled humidity.
4. After 48 hours, CellTilter-GloTM luminescent substrate mix (Promega) reagent was added to the assay plate and plates we incubated for 5 min at room temperature.
5. Signal was measured as median relative luminescence units on a ViewLux (PerkinElmer) multiplate reader.
[1] Heske CM, Davis MI, Baumgart JT, Wilson K, Gormally MV, Chen L, Zhang X, Ceribelli M, Duveau DY, Guha R, Ferrer M, Arnaldez FI, Ji J, Tran HL, Zhang Y, Mendoza A, Helman LJ, Thomas CJ. Matrix Screen Identifies Synergistic Combination of PARP Inhibitors and Nicotinamide Phosphoribosyltransferase (NAMPT) Inhibitors in Ewing Sarcoma. Clin Cancer Res. 2017 Dec 1;23(23):7301-7311. doi: 10.1158/1078-0432.CCR-17-1121. Epub 2017 Sep 12. PMID: 28899971; PMCID: PMC6636827.
Turning to `CC(=Cc1ccccc1)C=C1SC(=S)N(CC(=O)O)C1=O`, the Potency result was “inactive”.

As to `NC1=N[C@@]2(c3cc(NC(=O)c4ccc(F)cn4)ccc3F)COC[C@@H]2CS1`, the Potency is 13.2 µM (active).

With `O=C(NCc1ccccc1)c1csc(Nc2ccncn2)n1`, the Potency was 16.6 µM (active).

For the molecule `COc1cccc2c1CCCC2CCCN1CCN(C2CCCCC2)CC1` (stereo not given), the Potency was 16.6 µM (active).

Regarding `O=c1cc(N2CCOCC2)oc2c(-c3cccc4c3sc3ccccc34)cccc12`, the Potency was 3.72 µM (active).

Regarding `CC(C)(C)Cn1c(N)nc2ccc(-c3[nH]c(C(C)(C)C)nc3-c3ccc(F)cc3)nc21`, the Potency is 16.6 µM (active).

For the molecule `Cc1ccc(/C=N/NC(=O)c2ccccc2Oc2ccccc2)o1`, the Potency result was “inactive”.

Take `COc1ccc(-c2nc(N3CCOCC3)c3sc(CN(C)c4ncc(C(=O)NO)cn4)cc3n2)cn1`: the Potency entry is “inactive”.

Turning to `CC(=O)N(C)C1(c2ccccc2)CCN(CCC[C@]2(c3ccc(Cl)c(Cl)c3)CCCN(C(=O)c3ccccc3)C2)CC1`, the Potency is 13.2 µM (active).

Consider `CN(C)Cc1ccc(-c2nc3cccc4c3n2CCNC4=O)cc1`, for which the Potency was 14.8 µM (active).

In the case of `CO[C@H]1C(=O)[C@]2(C)[C@@H](OC)C[C@H]3OC[C@@]3(OC(C)=O)[C@H]2[C@H](OC(=O)c2ccccc2)[C@]2(O)C[C@H](OC(=O)[C@H](O)[C@@H](NC(=O)OC(C)(C)C)c3ccccc3)C(C)=C1C2(C)C`, the Potency is 0.001 µM (active).

Consider `CC(C(=O)O)c1ccc(-c2ccccc2)c(F)c1` (stereo not given), for which the Potency was 13.2 µM (active).

As for `CO[C@H]1C=CC=C(C)C(=O)NC2=CC(=O)C(NCCN(C)C)=C(C[C@@H](C)C[C@H](OC)[C@@H](O)[C@@H](C)C=C(C)[C@@H]1OC(N)=O)C2=O`, the Potency was 0.0093 µM (active).

Regarding `COc1ccc2c(Oc3ccc(NC(=O)c4c(C)n(CC(C)(C)O)n(-c5ccccc5)c4=O)cc3F)ccnc2c1`, the Potency was 11.8 µM (active).

In the case of `Nc1ncnc2c1nc(Cl)n2[C@@H]1O[C@H](CO)[C@@H](O)[C@@H]1O`, the Potency was 1.32 µM (active).

Consider `N#CC(=C(N)Sc1ccccc1N)C(C#N)=C(N)Sc1ccccc1N`, for which the Potency was 20.9 µM (active).

With `CC(C)=CC[C@@H](O)C1=CC(=O)c2c(O)ccc(O)c2C1=O`, the Potency is 0.833 µM (active).

For `COc1ccc(-c2coc3cc(O)cc(O)c3c2=O)cc1`, the Potency result was “inactive”.

`CN1C[C@H]2c3ccccc3Oc3ccc(Cl)cc3[C@@H]2C1`: the Potency was 4.18 µM (active).

For the molecule `O=C1c2ccccc2-[n+]2ccc3c([nH]c4ccccc43)c21`, the Potency is 1.48 µM (active).

For `CC=C(C)C(=O)O[C@H]1C(C)=C[C@]23C(=O)[C@@H](C=C(CO)[C@@H](O)[C@]12O)[C@H]1[C@@H](C[C@H]3C)C1(C)C`, the Potency is 26.4 µM (active).

As to `Cc1c(O)cccc1C(=O)N[C@@H](CSc1ccccc1)[C@H](O)CN1C[C@H]2CCCC[C@@H]2C[C@@H]1C(=O)NC(C)(C)C`, the Potency is 18.7 µM (active).

Take `O=C(O)c1ccc(-c2cc3cccnc3c(-c3ccc4nonc4c3)n2)cc1`: the Potency was 20.9 µM (active).

In the case of `Cc1ccc(Nc2cc(-c3cccc(N4C(=O)c5ccccc5C4=O)c3)ncn2)cc1NS(C)(=O)=O`, the Potency is 14.8 µM (active).

For `c1cc(-c2sc(-c3ccncc3)c(-c3ccncc3)c2-c2ccncc2)ccn1`, the Potency was 9.35 µM (active).

Turning to `O=C(O)c1cc(O)c2c(c1)C(=O)c1cccc(O)c1C2=O`, the Potency entry was “inactive”.

With `COc1ccc(-c2coc3cc(O)ccc3c2=O)cc1`, the Potency result is “inactive”.

For `CC(C)(C)OC(=O)N[C@H]1CCCCCC=C[C@@H]2C[C@@]2(C(=O)NS(=O)(=O)C2CC2)NC(=O)[C@@H]2C[C@@H](OC(=O)N3Cc4cccc(F)c4C3)CN2C1=O`, the Potency entry was “inactive”.

On to `CC1(C)CCC(CN2CCN(c3ccc(C(=O)NS(=O)(=O)c4ccc(NCC5CCOCC5)c([N+](=O)[O-])c4)c(Oc4cnc5[nH]ccc5c4)c3)CC2)=C(c2ccc(Cl)cc2)C1`, for which the Potency is 7.43 µM (active).

As to `CC(=O)Nc1ccc([C@H](C)C(=O)Nc2ncc(C(C)C)s2)cc1`, the Potency was 1.66 µM (active).

With `O=C(O)CCC1CCC(c2cc(F)ccc2F)(S(=O)(=O)c2ccc(Cl)cc2)CC1` (stereo not given), the Potency is 4.69 µM (active).

Consider `CO[C@H]1C=CO[C@@]2(C)Oc3c(C)c(O)c4c(O)c(c5c(c4c3C2=O)NC2(CCN(CC(C)C)CC2)N=5)=NC(=O)C(C)=CC=C[C@H](C)[C@H](O)[C@@H](C)[C@@H](O)[C@@H](C)[C@H](OC(C)=O)[C@H]1C`, for which the Potency was 16.6 µM (active).

`CC(C)[C@H](CO)Nc1nc(Nc2ccc(C(=O)O)c(Cl)c2)c2ncn(C(C)C)c2n1`: the Potency was 23.5 µM (active).

For `CN(C[C@@H]1COCCO1)S(=O)(=O)Nc1ccc2ccc3ncc(-c4cnn(C)c4)cc3c(=O)c2c1`, the Potency was 2.96 µM (active).

For `Clc1ccc(CCC(Cn2ccnc2)Sc2c(Cl)cccc2Cl)cc1` (stereo not given), the Potency was 26.4 µM (active).

For `CCOC(=O)O[C@]1(C(=O)OCCl)CC[C@@H]2[C@H]3CCC4=CC(=O)C=C[C@]4(C)[C@@H]3[C@@H](O)C[C@@]21C`, the Potency was 20.9 µM (active).

Take `CCC(CC)[C@H](NC(C)=O)[C@@H]1[C@H](O)[C@@H](C(=O)O)C[C@@H]1N=C(N)N`: the Potency is 4.18 µM (active).

Take `NC(=O)c1cnc(-c2ccc(C3(N)CCC3)cc2)c(-c2ccccc2)c1`: the Potency is 13.2 µM (active).

For `CCNc1cc(NC2CCC(O)CC2)nc(Nc2ccc3c(ccn3Cc3ccccc3)c2)n1` (stereo not given), the Potency is 23.5 µM (active).

Consider `O=C(CCCCCCC(=O)Nc1ccccc1)NO`, for which the Potency was 0.833 µM (active).
